The nature of experiment [1]: qHTS assay to test for compound auto fluorescence at 535 nm (green) in HEK293 cells (AID 720680). For orientation: Quantitative high-throughput screening tests each substance at several concentrations.
Experiment [2] in a line: qHTS assay to test for compound auto fluorescence at 460 nm (blue) in HEK293 cell free culture (AID 720681). The procedure, abridged:
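Test compounds were pinned into cell-free culture medium (DMEM with 10% FBS) and fluorescence was read directly at Ex/Em 405/460 nm. Signals were expressed as fluorescence equivalents of triamterene, with DMSO vehicle as control.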

A short description of experiment [3]: qHTS assay to test for compound auto fluorescence at 535 nm (green) in HEK293 cell free culture (AID 720682). The procedure, abridged:
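Each library compound, or DMSO control, is added by pintool to medium alone, comprising DMEM and 10% FBS. Emission at 535 nm following 485 nm excitation is quantified against fluorescein.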

The nature of experiment [4]: qHTS assay to test for compound auto fluorescence at 590 nm (red) in HEK293 cell free culture (AID 720683). The procedure, abridged:
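Tox21 10K library compounds were pinned into cell-free DMEM with 10% FBS and fluorescence was read at excitation 540 nm. Activity is expressed as Rose Bengal sodium equivalency.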

A short description of experiment [5]: qHTS assay to test for compound auto fluorescence at 590 nm (red) in HepG2 cell free culture (AID 720684). The essentials:
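Ex 540 / Em 590 nm read of compound in cell-free MEM (10% FBS). Rose Bengal sodium reference.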

A short description of experiment [6]: qHTS assay to test for compound auto fluorescence at 460 nm (blue) in HepG2 cell free culture (AID 720685). The essentials:
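Cell-free plates of MEM plus 10% FBS received 23 nL compound or DMSO vehicle; blue-channel (405/460 nm) intensity scored against triamterene as reference fluorophore.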

Experiment [7] in a line: qHTS assay to test for compound auto fluorescence at 535 nm (green) in HepG2 cell free culture (AID 720686).
Experiment [8] can be described thus: qHTS assay to test for compound auto fluorescence at 460 nm (blue) in HepG2 cells (AID 720687). The procedure, abridged:
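Cells (2,000/well in MEM with 10% FBS) attached overnight at 37 C, then were exposed to compound or DMSO for 1 hr at 37 C, 5% CO2. Fluorescence read at Ex/Em 405/460 nm, expressed as triamterene-equivalent signal.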

In experiment [9] the target is Glucocorticoid receptor (Homo sapiens) (UniProt P04150). Nature of the experiment: qHTS assay to identify small molecule agonists of the glucocorticoid receptor (GR) signaling pathway (AID 720691; active = well fitted activation curve with a large enough effect in the signal ratio in the repeat runs, not every such curve was filed as active; inconclusive = weak or mixed curves, or effect the other way; inactive = no such curve, though single readings can be large or run the other way; the % refers to the signal ratio; note: potency is the fitted concentration of half-maximal effect). As to conditions: GR-bla HeLa, beta-lactamase reporter ratio, 18 h; activation: at 62.4 µM (top of the series). The essentials:
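A HeLa cervical cancer line expressing GR and a glucocorticoid response element-driven beta-lactamase gene is treated with compounds for 18 h; LiveBLAzer B/G FRET substrate is then applied and fluorescence read.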

Activity calls are given as the source filed them. Unless noted, calls come from the whole dose curve; as a rule, active = well fitted curve in the direction sought with a large enough effect in the repeat runs; inconclusive = weak or mixed curves; inactive = flat fitted curve, though single readings scatter.

Chain of Glucocorticoid receptor (Homo sapiens) (P04150 whole entry, looked up): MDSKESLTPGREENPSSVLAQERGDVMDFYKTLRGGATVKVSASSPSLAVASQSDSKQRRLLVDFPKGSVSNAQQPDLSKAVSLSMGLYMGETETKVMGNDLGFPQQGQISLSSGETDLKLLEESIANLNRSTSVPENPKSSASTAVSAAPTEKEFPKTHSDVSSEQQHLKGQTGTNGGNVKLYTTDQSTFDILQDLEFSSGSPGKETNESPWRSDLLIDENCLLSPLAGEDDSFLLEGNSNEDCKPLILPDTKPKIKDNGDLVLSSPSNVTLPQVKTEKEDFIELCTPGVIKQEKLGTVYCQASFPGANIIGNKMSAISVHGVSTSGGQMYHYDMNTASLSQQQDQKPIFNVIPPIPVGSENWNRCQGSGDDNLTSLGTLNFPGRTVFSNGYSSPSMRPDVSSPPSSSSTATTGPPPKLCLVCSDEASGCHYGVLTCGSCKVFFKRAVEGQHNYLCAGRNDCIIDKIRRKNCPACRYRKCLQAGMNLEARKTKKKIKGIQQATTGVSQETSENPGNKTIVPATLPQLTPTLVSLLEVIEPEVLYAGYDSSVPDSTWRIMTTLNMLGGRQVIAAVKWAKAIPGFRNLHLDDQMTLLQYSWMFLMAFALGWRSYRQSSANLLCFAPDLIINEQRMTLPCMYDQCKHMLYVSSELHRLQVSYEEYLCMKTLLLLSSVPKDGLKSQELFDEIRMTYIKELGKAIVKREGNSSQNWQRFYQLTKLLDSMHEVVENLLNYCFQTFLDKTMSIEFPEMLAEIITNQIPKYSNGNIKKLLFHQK

In the case of `C[C@@H]1C[C@H]2[C@@H]3C[C@H](F)C4=CC(=O)C=C[C@]4(C)[C@@]3(Cl)[C@@H](O)C[C@]2(C)[C@H]1C(=O)COC(=O)C(C)(C)C`, the outcome in experiment [1], in experiment [3], in experiment [4] and in experiment [5] was inactive. Moreover, the Potency entry in [2], in [6], in experiment [7] and in [8] was “inactive” each time.
Consider `CN1C(C(=O)Nc2ccccn2)C(=O)c2sc(Cl)cc2S1(=O)=O` (stereo unspecified), for which the compound was classed as inactive in experiment [1], in experiment [3], in experiment [4] and in experiment [5]. The Potency entry in [2], in experiment [6], in experiment [7] and in [8] was “inactive” throughout.
With `NCc1cccc(C2CCN(C(=O)c3ccc(C#Cc4ccccc4F)o3)CC2)c1`, the compound was classed as inactive in experiment [1], in experiment [3], in experiment [4] and in [5]. For the same compound, the Potency entry in [2], in [6], in [7] and in experiment [8] was “inactive” in each case.
On to `c1ccc2cc3c4ccccc4c4ccccc4c3cc2c1`, for which the call in experiment [1], in experiment [3], in experiment [4] and in experiment [5] was inactive. Moreover, the Potency result in [2], in [6], in experiment [7] and in [8] was “inactive” in each case.
As to `CC1=C(/C=C/C(C)=C/C=C/C(C)=C\C(=O)O)C(C)(C)CCC1`, the compound was called inactive in experiment [1], in experiment [3], in [4] and in experiment [5]. Also, the Potency result in experiment [2], in experiment [6], in [7] and in experiment [8] was “inactive” each time.
Regarding `CN(C[C@@H](CC[N+]12CCC(C3CCCCC3)(CC1)CC2)c1ccc(Cl)c(Cl)c1)C(=O)c1cc(C(F)(F)F)cc(C(F)(F)F)c1`, the result in experiment [1], in experiment [3], in experiment [4] and in experiment [5] was inactive. The Potency entry in experiment [2], in [6], in experiment [7] and in experiment [8] was “inactive” each time.
On to `NC(=O)c1cc[n+](CC2=C(C(=O)O)N3C(=O)[C@@H](NC(=O)C(c4ccccc4)S(=O)(=O)[O-])[C@H]3SC2)cc1` (stereo partly specified), for which the compound was called inactive in [1], in [3], in experiment [4] and in experiment [5]. The Potency entry in experiment [2], in experiment [6], in experiment [7] and in [8] was “inactive” each time.
Take `O=C(O)C[C@H](O)C[C@H](O)/C=C/c1c(C2CC2)nc2ccccc2c1-c1ccc(F)cc1`: the call in experiment [1], in experiment [3], in experiment [4] and in experiment [5] was inactive. The Potency result in experiment [2], in experiment [6], in experiment [7] and in experiment [8] was “inactive” throughout.
On to `CCCCC[C@H](O)/C=C/[C@@H]1[C@@H](C/C=C\CCCC(=O)O)[C@@H](O)C[C@H]1O`, for which the compound was classed as inactive in experiment [1], in experiment [3], in [4] and in experiment [5]. Besides, the Potency entry in experiment [2], in experiment [6], in experiment [7], in experiment [8] and in experiment [9] was “inactive” each time.
As for `O=C[C@H](O)[C@@H](O)[C@@H](O)[C@H](O)CO`, the compound was called inactive in experiment [1], in experiment [3], in experiment [4] and in experiment [5]. Further, the Potency entry in experiment [2], in experiment [6], in experiment [7], in experiment [8] and in experiment [9] was “inactive” throughout.
On to `CCCOC(=O)c1ccccc1O`, for which the result in [1], in [3], in [4] and in experiment [5] was inactive. Besides, the Potency result in experiment [2], in experiment [6], in experiment [7], in [8] and in experiment [9] was “inactive” throughout.
As to `CC/C=C\C/C=C\C/C=C\C/C=C\C/C=C\CCCC(=O)O`, the result in experiment [1], in experiment [3], in experiment [4] and in [5] was inactive. The Potency entry in experiment [2], in experiment [6], in experiment [7], in experiment [8] and in experiment [9] was “inactive” throughout.
Regarding `CO/N=C(\C(=O)N[C@@H]1C(=O)N2C(C(=O)O)=C(CSc3cnns3)CS[C@H]12)c1csc(N)n1`, the outcome in experiment [1], in [3], in [4] and in experiment [5] was inactive. Besides, the Potency result in experiment [2], in [6], in experiment [7], in experiment [8] and in [9] was “inactive” in each case.
On to `C1CCc2nnnn2CC1`, for which the compound was called inactive in experiment [1], in experiment [3], in experiment [4] and in experiment [5]. Also, the Potency result in [2], in experiment [6], in experiment [7] and in experiment [8] was “inactive” throughout.
Consider `CC(C)CCC[C@@H](C)[C@H]1CC[C@H]2[C@@H]3CC[C@@H]4C[C@H](O)CC[C@]4(C)[C@H]3CC[C@]12C`, for which the result in experiment [1], in experiment [3], in [4] and in experiment [5] was inactive. The Potency result in experiment [2], in [6], in experiment [7], in experiment [8] and in experiment [9] was “inactive” each time.
For the compound `CO/N=C(\C(=O)N[C@@H]1C(=O)N2C(C(=O)O)=C(CSc3nc(C)c(CC(=O)O)s3)CS[C@H]12)c1csc(N)n1`, the call in experiment [1], in experiment [3], in experiment [4] and in [5] was inactive. Besides, the Potency result in experiment [2], in [6], in [7], in experiment [8] and in [9] was “inactive” in each case.
For the compound `COc1ccc(/C=C/C(=O)Nc2ccccc2C(=O)O)cc1OC`, the compound was called inactive in [1], in [3], in experiment [4] and in experiment [5]. Further, the Potency entry in experiment [2], in experiment [6], in experiment [7], in experiment [8] and in experiment [9] was “inactive” throughout.
On to `CC[C@@H](C(=O)[C@@H](C)[C@@H](O)[C@H](C)CCc1ccc(C)c(O)c1C(=O)O)[C@H]1O[C@](CC)([C@H]2CC[C@](O)(CC)[C@H](C)O2)C[C@@H]1C`, for which the call in experiment [1], in experiment [3], in experiment [4] and in experiment [5] was inactive. In addition, the Potency entry in experiment [2], in experiment [6], in experiment [7] and in experiment [8] was “inactive” each time. In experiment [9], the Potency is 16.9 µM [inconclusive] (active).
As for `O=C(O)c1ccc(NC2OC[C@@H](O)[C@H](O)[C@H]2O)cc1` (stereo partly specified), the compound was called inactive in [1], in [3], in [4] and in [5]. For the same compound, the Potency entry in experiment [2], in experiment [6], in [7], in experiment [8] and in experiment [9] was “inactive” throughout.
Consider `C=CCc1cc(S(=O)(=O)c2ccc(O)c(CC=C)c2)ccc1O`, for which the result in experiment [1], in experiment [3], in experiment [4] and in experiment [5] was inactive. In addition, the Potency result in experiment [2], in experiment [6], in experiment [7], in experiment [8] and in experiment [9] was “inactive” in each case.
